In PubChem BioAssay AID1745849 (National Center for Advancing Translational Sciences (NCATS), 2022):
Screen size: about 2,100 compounds; about 320 (15%) were called active. Not shown: some 52% with an inconclusive outcome. The call rests on the fitted dose curve; in most records, active means well fitted cell-killing curve with a large enough effect; inconclusive means small, poorly fitted or top-dose-only effect, or effect the other way; inactive means flat fitted curve, though single readings scatter. Some of the results follow. A call without a number means that no potency is given here.
Potency means the concentration at half of the fitted maximal effect.

Test: Viability Counterscreen for CMV-Luciferase Assay of Inhibitors of ATXN expression; further: nearly all actives have a fitted effect of over 55% in size
Settings: HEK-293 CMV-luciferase cells viability, protease fluorescence, 24 h
Method in brief: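 In the same wells, a multiplexed format measured viability and then the CMV-luciferase signal in HEK-293 cells following 24 hr compound exposure at several concentrations. The viability substrate was Gly-Phe-AFC at 25 uM final.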
With `Cn1c(/C=C/c2ccc(Cl)cc2Cl)c([N+](=O)[O-])c(=O)n(C)c1=O` the Potency was 10 µM (active). In the case of `NC(Cc1ccc(C(F)(F)F)cc1)c1csc(Nc2nccc(C(F)(F)F)n2)n1` (stereo not drawn), the Potency is reported as “inactive”. In the case of `Nc1ccc(Oc2ccccc2-c2ccccc2)cc1`, the Potency is reported as “inactive”. In the case of `O=C(CN1C(=O)c2ccccc2S1(=O)=O)N1CCc2ccccc21`, the Potency is reported as “inactive”. With `COc1cccc(CC(=O)Nc2nc(-c3ccc(OC)c(OC)c3)cs2)c1` the Potency was 28.2 µM (active). With `CN(C)c1cc[n+](CC(=O)c2ccc(-c3ccccc3)cc2)cc1` the Potency was “inactive”. In the case of `CCOC(=O)N1CCN(Cc2cc(Cl)c3cccnc3c2O)CC1`, the Potency is reported as “inactive”. For `Cn1cccc1/C=N/N1CCN(Cc2ccccc2Cl)CC1`, the Potency was “inactive”. In the case of `O=c1c(Cc2ccccc2)c(O)nc2n1CCS2`, the Potency is reported as “inactive”. For `c1ccc(-c2sc3ccccc3c2-c2ccc(OCCN3CCCC3)cc2)cc1`, the Potency was 35.5 µM (active). With `Fc1ccc(Nc2nnc(C(F)(F)F)s2)cc1Cl` the Potency was 28.2 µM (active). With `Cn1c(=O)c2c(nc(SCCN3CCOCC3)n2Cc2cccc3ccccc23)n(C)c1=O` the Potency was “inactive”. With `CC1CCCN(S(=O)(=O)c2ccc(C(=O)Nc3nnc(-c4ccccc4Cl)o3)cc2)C1` (stereo not drawn) the Potency was “inactive”. With `COc1ccc(C)cc1NC(=O)COC(=O)c1c(C)nn(-c2ccccc2)c1C` the Potency was “inactive”. In the case of `CCN1CCN(c2cc(C(C)C)nc3c(-c4ccccc4)c(C)nn23)CC1`, the Potency is reported as “inactive”. With `Oc1c(C(Nc2cccc(C(F)(F)F)c2)c2cccnc2)ccc2cccnc12` (stereo not drawn) the Potency was “inactive”. With `Cc1cc(Nc2cccc([N+](=O)[O-])c2)n2c(nc3ccccc32)c1C#N` the Potency was 3.55 µM (active). For `NS(=O)(=O)c1ccc(CCNc2nn3c(-c4cccc(OC(F)(F)F)c4)cnc3s2)cc1`, the Potency was “inactive”. In the case of `O=S(=O)(c1ccc2nc(COc3ccc(Cl)cc3Cl)[nH]c2c1)N1CCOCC1`, the Potency is reported as “inactive”. In the case of `COCCCn1c(-c2ccc(S(=O)(=O)N3CCOCC3)cc2)csc1=Nc1ccccc1`, the Potency is reported as “inactive”. For `COc1ccc(Cl)cc1C(=O)Nc1ccccc1N1CCN(C(=O)C(C)C)CC1`, the Potency was “inactive”. For `Cc1nc2cc(NC(=O)CSc3nc4c(C)cccc4cc3C#N)ccc2s1`, the Potency was “inactive”. In the case of `COc1cccc(/C=N/NC(=O)c2ccc(-c3ccccc3)cc2)c1O`, the Potency is reported as “inactive”. With `O=C(NNc1ccnc2cc(Cl)ccc12)C1CCCCC1` the Potency was “inactive”. For `Cn1c(/C=C/c2cccc([N+](=O)[O-])c2)c([N+](=O)[O-])c(=O)n(C)c1=O`, the Potency was 14.1 µM (active). For `O=C(N/N=C/c1cc(Cl)ccc1O)c1cccnc1`, the Potency was “inactive”. In the case of `CCN1CCN(CCNC(=O)c2ccc(/C=C3/Sc4ccccc4N(Cc4cccc(C)c4)C3=O)cc2)CC1`, the Potency is reported as “inactive”. In the case of `O=c1cc(-c2ccncc2)oc2c1ccc1ccccc12`, the Potency is reported as “inactive”. In the case of `COc1ccc2nc(NC(=O)C3CCN(S(=O)(=O)c4cccs4)CC3)sc2c1`, the Potency is reported as “inactive”. For `OC(c1cc(F)cc(Cl)c1)c1ncc(-c2cccc(C(F)(F)F)c2)[nH]1` (stereo not drawn), the Potency was “inactive”. With `CC[C@]12c3[nH]c4ccc(Cl)cc4c3CCN1C(=O)[C@@H](CC(=O)NCC13CC4CC(CC(C4)C1)C3)C[C@@H]2C(=O)N1CCN(C(=O)C2CC2)CC1` the Potency was 22.4 µM (active). In the case of `COC(=O)c1ccc(Oc2nc(NC(C)C)nc(N(C)C)n2)cc1`, the Potency is reported as “inactive”. In the case of `COc1ccc2c(c1)C(SCC(=O)NCCc1ccc(Cl)cc1)CC(C)(C)O2` (stereo not drawn), the Potency is reported as “inactive”. With `Cc1ccc(C)c(OCCCC(=O)Nc2nccs2)c1` the Potency was “inactive”. For `COc1ccc(CC(=O)N/N=C(\C)c2ccccn2)cc1`, the Potency was 11.2 µM (active). For `COc1ccc(CNCCC(c2ccc(OC(C)C)cc2)c2ccccc2OC)cc1` (stereo not drawn), the Potency was “inactive”. For `O=c1c2c(nc3c(-c4ccc(Cl)cc4)c[nH]n13)CCC2`, the Potency was “inactive”. With `Cc1ccc2c(CC(=O)NNC(=O)c3ccccc3O)coc2c1` the Potency was “inactive”. In the case of `Cc1ccc(NC(=O)COc2ccc(Br)cc2CO)cc1S(=O)(=O)N1CCOCC1`, the Potency is reported as “inactive”. In the case of `O=C(CNC(=O)c1ccco1)N/N=C/c1cc(Br)ccc1O`, the Potency is reported as “inactive”. For `COc1cccc(-c2sc3ccccc3c2-c2ccc(OCCN3CCCC3)cc2)c1`, the Potency was “inactive”. With `COc1cccc(/C=N/Nc2nc3ccccc3n3cnnc23)c1O` the Potency was “inactive”. With `Clc1ccccc1C(c1ccccc1)(c1ccccc1)n1ccnc1` the Potency was “inactive”. For `O=C(N/N=C/c1cc(Br)cc(Br)c1O)c1cccc(N2CCCC2=O)c1`, the Potency was “inactive”. In the case of `C/C(=N\NC(=O)C(C)n1nc(C)c([N+](=O)[O-])c1C)c1ccccc1O` (stereo not drawn), the Potency is reported as “inactive”. With `CC1CCN(Cc2c(C(=O)N/N=C/c3cc(Cl)ccc3O)nnn2-c2nonc2N)CC1` the Potency was “inactive”. In the case of `CCN(CCCn1c(=S)[nH]c2ccc(N3CCOCC3)cc2c1=O)c1ccccc1`, the Potency is reported as “inactive”. In the case of `CCCCOc1ccc(NC2=NC3(CCCC3)N=C(N)N2)cc1`, the Potency is reported as “inactive”. For `CC(C)(C)NCC(=Cc1ccccc1)C(=O)c1ccccc1`, the Potency was 2.24 µM (active). For `CN(C)CCCNC(=O)/C=C/c1ccc(OCc2c(F)cccc2Cl)cc1`, the Potency was “inactive”. With `CCc1nc2ccc(C(=O)N(C)Cc3ccccc3)cn2c1N(C)Cc1ccc(OC)cc1` the Potency was “inactive”. In the case of `CCc1nc2c(OCCOc3ccc(F)cc3)cccn2c1N(C=O)Cc1ccc(OC)cc1`, the Potency is reported as “inactive”. In the case of `O=C1CCCC(O)=C1C=NCc1ccccc1`, the Potency is reported as “inactive”. With `Cc1ccc(CN2CCC(c3nc4ccc(Cl)cc4[nH]3)CC2)cc1` the Potency was “inactive”. In the case of `Nc1ccn([C@@H]2O[C@H](CO)[C@@H](O)[C@@H]2O)c(=O)n1`, the Potency is reported as “inactive”. With `CCOC(=O)c1c(NC(=O)COC(=O)Cn2cnc3ccccc32)sc(C)c1C` the Potency was “inactive”. In the case of `c1ccc(COc2ncnc3c2ncn3CCCN2CCN(Cc3cccc4ccccc34)CC2)cc1`, the Potency is reported as 25.1 µM (active). With `COc1cccc(C(=O)Nc2nc(-c3ccc(S(=O)(=O)N4CCOCC4)cc3)cs2)c1` the Potency was “inactive”. In the case of `CCn1c(CCC(=O)Nc2nc3c(s2)CCCC3)nc2cc(S(=O)(=O)N(C)C)ccc21`, the Potency is reported as “inactive”. For `CCNc1ccc(Br)cc(C(=O)/C=C/c2ccccc2Cl)c1=O`, the Potency was “inactive”. In the case of `Cc1onc(-c2c(F)cccc2Cl)c1C(=O)Nc1nnc(C(F)(F)F)s1`, the Potency is reported as “inactive”. In the case of `Cc1cc(N2CCN(Cc3nc(-c4ccc(Cl)cc4)oc3C)CC2)cc(C)n1`, the Potency is reported as “inactive”. For `Fc1ccc2[nH]c3c(N4CCSCC4)ncnc3c2c1`, the Potency was 17.8 µM (active). In the case of `Cc1cc(NCc2ccccn2)n2nc(C)c(-c3ccc(Cl)cc3)c2n1`, the Potency is reported as 20 µM (active). With `N#Cc1ccc(-c2nc3cc(Cl)ccc3c(=O)n2O)cc1` the Potency was “inactive”. With `CCN1CC2=C(OC(N)=C(C#N)C2c2cccs2)/C(=C\c2cccs2)C1` (stereo not drawn) the Potency was “inactive”. In the case of `CCN(CC)CCNc1ccnc2cc(Cl)ccc12`, the Potency is reported as “inactive”. For `Cc1ccc(S(=O)(=O)c2c(N)n(CC3CCOC3)c3nc4ccccc4nc23)cc1` (stereo not drawn), the Potency was “inactive”. With `O=c1c2ccccc2sc2c(CO)ccc(NCCN3CCCCC3)c12` the Potency was 25.1 µM (active). For `Cc1nc(-c2c(C(F)(F)F)noc2-c2ccc(O)cc2O)cs1`, the Potency was “inactive”. For `COc1cccc(CN2CCC2(C)C(=O)Nc2cccc3cccnc23)c1OC` (stereo not drawn), the Potency was “inactive”. With `Cc1ccc(S(=O)(=O)/N=C(\Sc2ccccc2)c2ccccc2)cc1` the Potency was 15.8 µM (active). For `Cc1ccc(-c2csc(N3CCN(c4cc5c(cc4Cl)nc(-c4ccncc4)n5CCOCCO)CC3)n2)cc1`, the Potency was “inactive”. With `CCCCn1c(N)c(S(=O)(=O)c2ccc(C)cc2)c2nc3ccccc3nc21` the Potency was “inactive”. With `NNc1ncnc2sc3c(c12)CCC3` the Potency was “inactive”. In the case of `CN(CCOc1ccc(Br)cc1)CC(O)COc1ccc(C#N)cc1` (stereo not drawn), the Potency is reported as “inactive”. In the case of `Cc1[nH]n(-c2cccc3ccccc23)c(=O)c1/C=N/NC(=O)c1cccc([N+](=O)[O-])c1`, the Potency is reported as 11.2 µM (active). For `COc1ccc(-c2csc(NC(=O)c3ccccc3NS(=O)(=O)c3ccc(F)c(F)c3)n2)cc1`, the Potency was 2.24 µM (active). For `O=[N+]([O-])c1ccc(/C=N/N=C/c2ccc([N+](=O)[O-])o2)o1`, the Potency was 4.47 µM (active). With `Cc1ccc(CN2CC(C(=O)Nc3ncc(C)s3)CC2=O)cc1` (stereo not drawn) the Potency was “inactive”. In the case of `CCOc1ccccc1NC(=O)N1CCC(c2nc3ccccc3[nH]2)CC1`, the Potency is reported as “inactive”. For `CCCc1nc2c(c(=O)c3ccccc3n2C)c(=O)n1C1CCCCCC1`, the Potency was 20 µM (active). For `c1ccc(Cn2c(-c3ccccc3)c[n+]3c2SCCC3)cc1`, the Potency was “inactive”. With `CCOc1ccccc1NC(=O)CCCc1nc2ccccc2c(=O)[nH]1` the Potency was “inactive”. For `COc1ccccc1-c1ccc2c(c1)C(C)(Cc1cccc(F)c1)C(=O)N2` (stereo not drawn), the Potency was “inactive”. With `Cc1ccc2nc3cc([N+](=O)[O-])cc([N+](=O)[O-])c3cc2c1` the Potency was 11.2 µM (active). In the case of `COCCCNCCCOc1ccc(Cl)cc1C(C)(C)C`, the Potency is reported as 25.1 µM (active). With `NC(c1ccccc1)c1csc(NC(=O)Nc2ccccc2Oc2ccccc2)n1` (stereo not drawn) the Potency was “inactive”. With `CC(O)(c1ccccc1)c1nc(-c2ccncc2)cs1` (stereo not drawn) the Potency was “inactive”. For `COc1ccc(Cl)cc1NC(=O)Nc1cccc([N+](=O)[O-])c1C`, the Potency was “inactive”. In the case of `CC(=O)Nc1ccc(Nc2c3ccccc3nc3ccccc23)cc1`, the Potency is reported as 8.91 µM (active). In the case of `COC(=O)C1=C(C)N(Cc2ccccc2)C(=NCCc2cccnc2)N[C@H]1c1ccc(Br)cc1`, the Potency is reported as 20 µM (active). For `O=[N+]([O-])c1c(Nc2ccccn2)cc(Cl)c2nonc12`, the Potency was 11.2 µM (active). For `Cc1nn(C)c(C)c1NC(=O)CSc1nc(Cc2ccccc2)nc2c1cnn2-c1ccccc1`, the Potency was “inactive”. For `CC(C)C(=O)NC(c1cccc([N+](=O)[O-])c1)c1ccc2cccnc2c1O` (stereo not drawn), the Potency was 3.16 µM (active). In the case of `Cc1csc2c(N3CCN(C(=O)Nc4ccc(Cl)c(Cl)c4)CC3)ncnc12`, the Potency is reported as “inactive”. In the case of `O=[N+]([O-])c1ccccc1S(=O)(=O)Nc1cccc2cccnc12`, the Potency is reported as 11.2 µM (active). With `C=CCc1cccc(/C=N/NC(=O)CCCNc2ccc(C)cc2)c1O` the Potency was 20 µM (active). With `O=C(COC(=O)c1cc([N+](=O)[O-])ccc1N1CCOCC1)Nc1ccc(Cl)cn1` the Potency was 14.1 µM (active). For `O=C(NNc1nc2ccc(Cl)cc2s1)c1cc(-c2cccs2)nc2ccccc12`, the Potency was “inactive”. For `COc1ccc(CCn2c(C)cc(C(=O)CSc3nc(N)cc(=O)[nH]3)c2C)cc1`, the Potency was “inactive”. In the case of `N#C/C(=N\Nc1cccc([N+](=O)[O-])c1)C(=O)c1ccc(Br)cc1`, the Potency is reported as 2.24 µM (active). For `CC(C)Nc1nc(-c2ccccn2)nc(-c2ccccc2)c1C#N`, the Potency was “inactive”.
